Assay results as given in PubChem BioAssay AID1159580 (chemical genetic matrix, 2015).
Where “and” joins values, the source holds several entries; their conditions need not be identical. Equal entries are not always repeated. The whole screen tested about 5,500 compounds, of which about 2,000 (36%) were called active. Not shown: some 18% with an inconclusive outcome. Cut-off read from the data, not from the text of the source: active = normalized growth mostly below about 0.91 (no sharp cut-off); inconclusive = no clear call, values can overlap the other calls; inactive = mostly above about 0.92. The list shows a part of the results.

Assay: chemical genetic growth profiling, strain panel (AID 1159580);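 note: tested at 20 µM; growth read once vehicle control cultures reached saturation at 30 °C; 1 = growth at the plate median or of vehicle wells; lower values mean less growth of the strain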
Details: growth OD

Measured: normalized growth

CCCCNc1cc(C(=O)O)cc(S(N)(=O)=O)c1Oc1ccccc1
inactive: S. cerevisiae deletion strains, locus YKL009W, strain mrt4, active compounds read low 0.979 | S. cerevisiae deletion strains, locus YKL068W, active compounds read low 0.986 | S. cerevisiae deletion strains, locus YKL085W, strain MDH1 (second series), active compounds read low 0.989 | S. cerevisiae deletion strains, locus YKL085W, strain MDH1, active compounds read low 0.989 | S. cerevisiae deletion strains, locus YKL160W, strain elf1, active compounds read low 0.995 | S. cerevisiae deletion strains, locus YKL190W, strain CNB1, active compounds read low 0.994 | S. cerevisiae deletion strains, locus YKR001C, strain vps1, active compounds read low 0.983 | S. cerevisiae deletion strains, locus YKR026C, strain gcn3, active compounds read low 1.01 | S. cerevisiae deletion strains, locus YKR091W, strain srl3, active compounds read low 1 | S. cerevisiae deletion strains, locus YLL001W, strain dnm1, active compounds read low 1 | S. cerevisiae deletion strains, locus YLL026W, active compounds read low 0.992 | S. cerevisiae deletion strains, locus YLL041C, strain sdh2, active compounds read low 0.991 | S. cerevisiae deletion strains, locus YLR027C, strain aat2, active compounds read low 1.01 | S. cerevisiae deletion strains, locus YLR039C, strain RIC1, active compounds read low 1.01 | S. cerevisiae deletion strains, locus YLR058C, strain SHM2, active compounds read low 0.988 | S. cerevisiae deletion strains, locus YLR102C, strain apc9, active compounds read low 0.984 | S. cerevisiae deletion strains, locus YLR113W, strain HOG1, active compounds read low 1.04 | S. cerevisiae deletion strains, locus YLR221C, strain rsa3, active compounds read low 1 | S. cerevisiae deletion strains, locus YLR258W, strain gsy2, active compounds read low 0.995 | S. cerevisiae deletion strains, locus YLR262C, strain YPT6 (second series), active compounds read low 1.02 | S. cerevisiae deletion strains, locus YLR262C, strain YPT6, active compounds read low 1.02 | S. cerevisiae deletion strains, locus YLR268W, strain sec22, active compounds read low 0.965 | S. cerevisiae deletion strains, locus YLR320W, strain mms22, active compounds read low 0.976 | S. cerevisiae deletion strains, locus YLR330W, strain CHS5, active compounds read low 0.995 | S. cerevisiae deletion strains, locus YLR342W, strain FKS1 (second series), active compounds read low 0.975 | S. cerevisiae deletion strains, locus YLR342W, strain FKS1, active compounds read low 0.976 | S. cerevisiae deletion strains, locus YLR357W, strain rsc2, active compounds read low 0.977 | S. cerevisiae deletion strains, locus YLR370C, strain arc18, active compounds read low 1.01 | S. cerevisiae deletion strains, locus YLR371W, strain rom2, active compounds read low 0.984 | S. cerevisiae deletion strains, locus YLR384C, strain iki3, active compounds read low 1.02 | S. cerevisiae deletion strains, locus YLR418C, strain cdc73, active compounds read low 0.959 | S. cerevisiae deletion strains, locus YML016C, strain PPZ1, active compounds read low 0.991 | S. cerevisiae deletion strains, locus YML032C, strain rad52, active compounds read low 0.99 | S. cerevisiae deletion strains, locus YML120C, strain ndi1, active compounds read low 0.994 | S. cerevisiae deletion strains, locus YML124C, strain tub3, active compounds read low 0.974 | S. cerevisiae deletion strains, locus YMR058W, strain fet3, active compounds read low 1.06 | S. cerevisiae deletion strains, locus YMR078C, strain ctf18, active compounds read low 0.978 | S. cerevisiae deletion strains, locus YMR125W, strain sto1, active compounds read low 1.01 | S. cerevisiae deletion strains, locus YMR129W, active compounds read low 1.02 | S. cerevisiae deletion strains, locus YMR205C, strain PFK2, active compounds read low 0.989 | S. cerevisiae deletion strains, locus YMR223W, strain ubp8, active compounds read low 0.972 | S. cerevisiae deletion strains, locus YMR231W, strain pep5, active compounds read low 1.01 | S. cerevisiae deletion strains, locus YMR263W, strain SAP30, active compounds read low 0.997 | S. cerevisiae deletion strains, locus YMR307W, strain GAS1, active compounds read low 0.957 | S. cerevisiae deletion strains, locus YNL067W, strain RPL9B, active compounds read low 1.02 | S. cerevisiae deletion strains, locus YNL071W, strain lat1, active compounds read low 1.02 | S. cerevisiae deletion strains, locus YNL128W, strain TEP1, active compounds read low 0.981 | S. cerevisiae deletion strains, locus YNL153C, strain GIM3, active compounds read low 1.05 and 1.02 | S. cerevisiae deletion strains, locus YNL175C, strain NOP13, active compounds read low 1 | S. cerevisiae deletion strains, locus YNL183C, strain NPR1, active compounds read low 0.967 | S. cerevisiae deletion strains, locus YNL197C, strain WHI3, active compounds read low 1.04 | S. cerevisiae deletion strains, locus YNL209W, strain ssb2, active compounds read low 1.01 | S. cerevisiae deletion strains, locus YNL224C, strain SQS1, active compounds read low 0.999 | S. cerevisiae deletion strains, locus YNL233W, strain BNI4, active compounds read low 1.01 | S. cerevisiae deletion strains, locus YNL248C, strain rpa49, active compounds read low 0.987 | S. cerevisiae deletion strains, locus YNL250W, strain rad50, active compounds read low 0.946 | S. cerevisiae deletion strains, locus YNL271C, strain bni1, active compounds read low 0.967 | S. cerevisiae deletion strains, locus YNL298W, strain CLA4, active compounds read low 0.969 | S. cerevisiae deletion strains, locus YNL307C, strain MCK1, active compounds read low 0.975 | S. cerevisiae deletion strains, locus YNL322C, strain KRE1 (second series), active compounds read low 0.982 | S. cerevisiae deletion strains, locus YNR049C, strain mso1, active compounds read low 1 | S. cerevisiae deletion strains, locus YNR052C, strain pop2, active compounds read low 0.977 | S. cerevisiae deletion strains, locus YOL006C, strain TOP1, active compounds read low 1 | S. cerevisiae deletion strains, locus YOL012C, strain htz1 0.812 | S. cerevisiae deletion strains, locus YOL147C, strain pex11, active compounds read low 0.977 | S. cerevisiae deletion strains, locus YOR001W, strain rrp6, active compounds read low 1.01 | S. cerevisiae deletion strains, locus YOR061W, strain CKA2, active compounds read low 0.99 | S. cerevisiae deletion strains, locus YOR069W, strain VPS5, active compounds read low 0.986 | S. cerevisiae deletion strains, locus YOR070C, strain gyp1, active compounds read low 0.998 | S. cerevisiae deletion strains, locus YOR080W, strain dia2, active compounds read low 1.01 | S. cerevisiae deletion strains, locus YOR083W, strain WHI5 (second series), active compounds read low 1.03 | S. cerevisiae deletion strains, locus YOR083W, strain WHI5, active compounds read low 0.951 | S. cerevisiae deletion strains, locus YOR106W, strain vam3, active compounds read low 1.03 | S. cerevisiae deletion strains, locus YOR136W, strain idh2, active compounds read low 0.992 | S. cerevisiae deletion strains, locus YOR144C, strain elg1, active compounds read low 0.982 | S. cerevisiae deletion strains, locus YOR184W, strain ser1, active compounds read low 0.973 | S. cerevisiae deletion strains, locus YOR231W, strain MKK1, active compounds read low 1.07 | S. cerevisiae deletion strains, locus YOR265W, strain rbl2, active compounds read low 1 | S. cerevisiae deletion strains, locus YOR270C, strain vph1, active compounds read low 1.05 | S. cerevisiae deletion strains, locus YOR290C, strain snf2, active compounds read low 1 | S. cerevisiae deletion strains, locus YOR316C, strain cot1, active compounds read low 0.986 | S. cerevisiae deletion strains, locus YPL051W, strain arl3, active compounds read low 0.997 | S. cerevisiae deletion strains, locus YPL055C, strain LGE1, active compounds read low 1.01 | S. cerevisiae deletion strains, locus YPL078C, strain atp4, active compounds read low 1 | S. cerevisiae deletion strains, locus YPL106C, strain sse1, active compounds read low 0.962 | S. cerevisiae deletion strains, locus YPL240C, strain hsp82, active compounds read low 1 | S. cerevisiae deletion strains, locus YPL241C, strain CIN2, active compounds read low 0.985 | S. cerevisiae deletion strains, locus YPL256C, strain CLN2, active compounds read low 1.06 | S. cerevisiae deletion strains, locus YPR119W, strain clb2, active compounds read low 0.983 | S. cerevisiae deletion strains, locus YPR141C, strain kar3, active compounds read low 0.967 | S. cerevisiae deletion strains, locus YPR163C, strain tif3, active compounds read low 0.983 | S. cerevisiae deletion strains, locus YPR167C, strain met16, active compounds read low 0.986 | S. cerevisiae deletion strains, strain wtn01, active compounds read low 0.958 | S. cerevisiae strains, strain wild type, active compounds read low 0.999
